WRN inhibitor: inhibitors of human WRN helicase | 360,000 compounds, 0.46% hits | AID 651768 | WRN helicase unwinding, fluorescent forked duplex, kinetic | Q14191 | Potency, µM (top dose mostly 114 µM), for inactives: top-dose activity change, negative = inhibition, usual class: inhibitors; note: % is set by controls: 0 for no effect and ±100 for the full control effect; nearly all actives have a fitted effect of over 55% in size
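Primary qHTS, 1536-well format. 20 nM WRN + compound, 15 min RT; start with 100 nM forked fluorophore/quencher duplex, 2 mM ATP (final); kinetic read ex 525/em 598 nm.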
ERG Ets-DNA blk: inhibitors of human ERG Ets domain-DNA interaction | AID 624246 | fluorescence polarization, His-ERG Ets domain / labelled DNA | Potency, µM (series often up to 76.9 µM), without a hit: at the top dose FP activity, negative = inhibition, hits mostly inhibitors | P11308 | 370,000 compounds, 0.028% hits; active = well fitted inhibition curve with a large enough effect in the polarisation, with a control signal flat; inconclusive = small, poorly fitted or top-dose-only effect, or effect the other way, or a change in a side signal; inactive = no such curve, though single readings can be large or run the other way; the % refers to the polarisation;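 note: polarization taken with two DNA probes labelled with fluorescein and Texas red; % of control where 0% means no effect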
Target sequence (P11308 whole entry, looked up, the tested form may be a part): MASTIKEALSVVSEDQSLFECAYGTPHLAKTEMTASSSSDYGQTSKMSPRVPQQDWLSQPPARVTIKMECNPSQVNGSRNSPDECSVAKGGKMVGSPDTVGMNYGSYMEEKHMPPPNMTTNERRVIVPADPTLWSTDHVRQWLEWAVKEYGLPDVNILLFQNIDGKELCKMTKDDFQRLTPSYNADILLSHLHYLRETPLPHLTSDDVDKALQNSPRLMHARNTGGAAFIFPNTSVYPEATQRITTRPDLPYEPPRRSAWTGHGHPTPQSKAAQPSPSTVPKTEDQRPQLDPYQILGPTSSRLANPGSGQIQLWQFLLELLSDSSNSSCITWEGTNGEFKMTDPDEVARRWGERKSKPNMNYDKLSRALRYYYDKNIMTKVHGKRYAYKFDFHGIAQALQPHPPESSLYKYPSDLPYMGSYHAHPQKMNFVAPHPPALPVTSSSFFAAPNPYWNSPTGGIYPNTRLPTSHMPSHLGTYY
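His-tagged ERG Ets domain (1 uM in the protein solution; 300mM KCl, 50mM Tris-HCl, 1mM EDTA, 1mM DTT, pH 7.5) received compound, then a probe mix of 5 nM fluorescein-DNA and 100nM Texas-615-DNA. Fluorescence polarization was read for both dyes.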
RECQ1 helicase: inhibitors of human RECQ1 DNA helicase. 240,000 compounds, 0.54% hits. P46063. RECQ1 DNA unwinding, red fluorescence kinetic read. Potency, µM (doses to about 57.3 µM), for the others: at the top dose activity, negative = inhibition, most hits filed as inhibitors;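 note: plate controls were vehicle for no effect and no enzyme for full effect; nearly all actives have a fitted effect of over 30% in size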
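RECQ1T1 50 nM; forked duplex (20 bp + 30-nt ss tails) 200 nM, ATP 2 mM final; pH 8.0, 2 mM MgCl2, 2.5 ug/ml poly(dI-dC); 15 min compound preincubation; discontinuous kinetic read over 2 h at RT.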
APEX1 inh: blocks human APE1 abasic DNA cleavage | P27695 | recombinant APE1, TAMRA/BHQ-2 abasic DNA cleavage fluorescence | Potency, µM (top dose mostly 65.8 µM), without a hit: top-dose activity change, negative = inhibition, hits mostly inhibitors | 350,000 compounds, 0.35% hits | AID 2517;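 note: plate controls were vehicle for no effect and reference inhibitor for full effect; nearly all actives have a fitted effect of over 55% in size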
Target sequence (P27695 whole entry, looked up): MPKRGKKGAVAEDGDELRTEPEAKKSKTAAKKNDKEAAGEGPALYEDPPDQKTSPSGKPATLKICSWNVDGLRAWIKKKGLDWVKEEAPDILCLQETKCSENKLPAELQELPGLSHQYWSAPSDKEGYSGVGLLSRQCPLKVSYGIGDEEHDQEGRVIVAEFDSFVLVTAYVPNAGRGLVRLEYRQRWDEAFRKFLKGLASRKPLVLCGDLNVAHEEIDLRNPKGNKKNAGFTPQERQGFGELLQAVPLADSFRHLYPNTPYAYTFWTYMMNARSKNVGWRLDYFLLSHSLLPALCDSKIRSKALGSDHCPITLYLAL
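0.75 nM APE1 + cpd, 15 min RT; start w/ 50 nM TAMRA/BHQ-2 THF-abasic dsDNA; kinetic fluor 525/598 nm ×3 reads @60 s; Δ(read3−read1); normalized to DMSO and NSC13755 control wells.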
KAT2A inh: GCN5L2 (KAT2A) acetyltransferase inhibition | AID 504327 | Potency, µM (doses to about 58.9 µM), without a hit: at the highest dose activity change, negative = inhibition, hits mostly inhibitors | 390,000 compounds, 0.21% hits | GCN5L2 HAT assay, ThioGlo1 CoA-SH fluorescence | Q92830; note: % is set by controls: 0 for no effect and ±100 for the full control effect
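ThioGlo1-coupled HAT assay: 20nM GCN5L2, 70uM acetyl-CoA, 75uM H3(1-25) peptide, pH 7.5. Fluorescence read at 340/540nm at start and after 20 min at room temperature.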
BLM helicase inh: inhibitors of human Bloom syndrome helicase BLM; P54132; Potency, µM (series often up to 56.1 µM), without a hit: at the highest dose activity change, negative = inhibition, most hits filed as inhibitors; recombinant BLM DNA unwinding, fluorescence dequenching; 350,000 compounds, 0.2% hits;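 note: plate controls were vehicle for no effect and no enzyme for full effect; nearly all actives have a fitted effect of over 35% in size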
* = called active by the depositor; i = inactive; ? = inconclusive; . = no result given; [ ] = dose if it differs, or a comment. Rows were chosen to be rich in hits. Some 0.88% of all compounds tested hit in one or more screens of this group. Unless noted, calls come from the whole dose curve; as a rule, active = well fitted curve in the direction sought with a large enough effect; inconclusive = small, poorly fitted or top-dose-only effect, or another doubt; inactive = no such curve, though single readings can be large; an effect the other way counts as inactive or inconclusive. Potency is the fitted concentration of half-maximal effect.

SMILES | WRN inhibitor | ERG Ets-DNA blk | RECQ1 helicase | APEX1 inh | KAT2A inh | BLM helicase inh
CC1=CC2(O)OCCN(CCO)C2=CC1=O (centres undefined) | -8.0%[11.6 µM] | -2.0% | 25.1µM* | ? | -17.1% | ?
CCc1cccc(C)c1NS(=O)(=O)c1ccc2c(c1)CC(C)N2C(=O)C1CC1 (centres undefined) | . | -1.9% | . | . | -9.5% | -2.8%
CCCCN1C(=O)/C(=C/C=C2\Oc3ccccc3N2CC)SC1=S | 50.1µM* | 45.7% | i | 13.2% | -1.3% | -4.2%
O=C(CSc1nc(-c2ccc(F)cc2)nc2c1Cc1ccccc1O2)Nc1cccc(C(=O)O)c1 | ? | 0.7% | ? | 2.99µM* | 12.6µM* | ?
COc1ccc(Nc2nc(N3CCOCC3)nc(N3CCOCC3)n2)cc1 | 4.8% | 0.7% | . | 36.3% | -1.2% | -1.0%
CC1(C)C=C2C(=NN(c3ccccc3)C(N)=C2C#N)CO1 | 3.0%[57.1 µM] | ? | . | 5.3% | -1.1% | 17.8µM*
Cc1oc2ncnc(N3CCCCC3)c2c1C(=O)Nc1cccc(Cl)c1C | . | -2.6% | . | . | 18.8% | -3.7%
O=C1NC(=O)/C(=C/c2ccc(-c3cc(C(=O)O)ccc3Cl)o2)S1 | -9.7%[11.6 µM] | 12.8% | . | -20.1% | -12.0% | 34.6%
CC1=CC(C)(C)N(C(=O)CSc2nnc(N)s2)c2c(C)cc(C)cc21 | -1.6% | 7.5% | -11.6% | 0.1% | 3.98µM* | -4.3%
O=C[C@H](O)[C@@H](O)[C@H](O)[C@H](O)CO | . | . | . | -2.1% | . | .
Cc1ccc(NC(=O)c2ccc(Cl)c(N3C(=O)C=CC3=O)c2)cc1 | 50.1µM* | -4.6% | -9.5% | 0.8% | 17.8µM* | -6.6%
CCOC(=O)c1ccc(N=C2SC(C(=O)NC)CC(=O)N2Cc2ccc(F)cc2)cc1 (centres undefined) | -1.0% | -11.6% | i | 24.5% | -4.5% | 0.1%
Cc1ccc(F)cc1-c1ccc(C(=O)N=C(N)N)o1 | . | . | -3.2% | ? | -2.4% | 4.8%
CSC1=NS(=O)(=O)c2c(C)nn(C)c2S1 | 3.5% | -14.7% | -5.5% | -2.5% | 28.2µM* | -8.0%
CC(C)(C)n1ncc2c(=O)n(Cc3ccc(OC(F)(F)F)cc3)cnc21 | . | . | . | 3.4% | . | .
O=C(O)c1cc(-c2ccco2)nc2ccccc12 | ? | -0.5% | -25.3% | 25.1µM* | ? | -8.5%
CCc1nc2sc3ccccc3c(=O)c2c(=O)n1Cc1ccco1 | 56.2µM* | 8.3% | -20.1% | ? | -17.9% | ?
CCOC(=O)C1=C[C@@H](C(=O)OCC)[C@@H]2C3=C(C(=O)C2(C)C)[C@H](c2ccccc2)[C@@H]2C(=O)N(c4ccccc4)C(=O)[C@@H]2[C@@H]3C1 | . | . | 4.8% | -0.9% | . | -6.9%
CCOC(=O)c1cc(-c2ccccc2)n(CC(=O)Nc2ccc(OC)cc2OC)c1C | . | 0.0% | . | . | -4.0% | -2.3%
Nc1cc(C(=O)O)c(O)c(S(=O)(=O)O)c1 | . | . | -3.6% | 28.2µM* | . | .
CCN1/C(=C/C=C/C=C/C=C/c2sc3ccccc3[n+]2CC)Sc2ccccc21 | -29.6% | 106.7% | . | -31.0% | ? | 0.2%
COC(=O)c1ccn(CC(=O)NC2CCCCC2)n1 | -1.3% | 1.3% | . | 29.9µM* | -7.7% | -2.2%
O=C(Nc1ccc(Cl)c(Cl)c1)c1ccc(Cl)c(Cl)c1 | -1.5% | 1.3% | i | 15.6% | 0.5% | -14.1%
CCN(CC)C(=O)c1ccc2c(c1)N(Cc1ccc(C(F)(F)F)cc1)C(=O)c1ccccc1S2 | . | -0.5% | . | . | -27.7% | -9.4%
CCOc1cc(CNC(=O)c2ccc3c(c2)NC(=O)C2CCCCN32)cc(OCC)c1OCC (centres undefined) | . | -0.2% | . | . | -3.8% | -1.9%
SMILES | WRN inhibitor | ERG Ets-DNA blk | RECQ1 helicase | APEX1 inh | KAT2A inh | BLM helicase inh
CCOc1cc(/C=C2\SC(=S)N(C(C(=O)O)c3ccccc3)C2=O)ccc1O (centres undefined) | 56.2µM* | 158.2% | 6.7% | 12.1% | -14.7% | ?
CCCCCCCCC | . | . | -4.6% | 3.8% | . | .
C[n+]1c2cc(N)ccc2cc2ccc(N)cc21 (tested in a mixture with another compound) | . | . | . | 25.1µM* | . | .
Nc1c(/C=C2/C=CC(=O)C(O)=C2)c(=O)nc2sc(CC(=O)N3CCCC3)nn12 | 39.8µM* | 7.7% | . | 10.6µM* | -20.5% | -19.3%
COc1ccc2[nH]c3c(=O)n(Cc4ccc(C(=O)NCC5CCCO5)cc4)c(=S)[nH]c3c2c1 (centres undefined) | ? | 1.1% | 20µM* | -2.0% | -21.2% | -19.9%
CCCCN(C)C(=O)CS(=O)(=O)Cc1nc(-c2cccc(OC)c2)oc1C | -15.0% | 20µM* | -6.8% | ? | -19.5% | 3.4%
Cc1cccc(NC(=O)N2CC=C(c3c[nH]c4ccccc34)CC2)c1C | . | -1.0% | . | . | -2.4% | -12.3%
CC1(C)Cc2c(C#N)c(N)n(-c3ccccc3)c(=S)c2CO1 | -0.3% | -3.5% | -2.9% | -1.4% | -5.9% | -7.4%
COc1ccc2nc(-c3cccc(F)c3)sc2c1 | . | . | . | -1.4% | . | .
CCc1ccc(S(=O)(=O)/N=C2\C=C(NS(=O)(=O)c3ccccc3)C(=O)c3ccccc32)cc1 | -11.6% | 23.3% | . | -9.7% | ? | -9.9%
COc1cccc(/C=N/NC(=O)c2cc3cc([N+](=O)[O-])ccc3s2)c1O | 35.5µM* | -10.0% | -20.1% | 2µM* | ? | 15.8µM*
CC(C)c1onc(C(=O)Nc2sc3c(c2C#N)CCC3)c1[N+](=O)[O-] | -7.2% | -8.1% | 39.8µM* | ? | -18.4% | -14.9%
CCc1ccccc1-n1c(-c2ccncc2)n[nH]c1=S | 3.4% | 7.8% | 3.8% | 31.6µM* | -13.5% | 5.2%
Cc1ccc(S(=O)(=O)CCC(=O)c2cccc([N+](=O)[O-])c2)cc1 | 14.1µM* | 0.6% | . | -7.8% | -29.7% | -0.6%
CO[C@@H]1COC(=O)[C@H](C)NC(=O)C/C=C\[C@@H](C)[C@H](OC)COC(=O)[C@H](C)NC(=O)C/C=C\[C@H]1C | . | . | 14.7%[11.5 µM] | ? | . | 0.3%[12.4 µM]
COc1ccc2c(c1)OC(C)(C)C(c1ccccc1)C2c1ccc(OCCN2CCCC2)cc1 (centres undefined) | . | . | . | . | -12.0% | 0.4%
